Cycloheximide cs: counter-screen hit for Shiga toxin inhibitors, cycloheximide; cell reporter, cycloheximide protein synthesis inhibition counterscreen; max response, %; 12% of 300,000 active; AID 2314; in the data active = max response mostly above about 13%, no sharp cut-off; inactive = mostly below about 14%; note: read at 38.3 µM for the half of the compounds with a filed dose
Pf growth 48h: inhibits P. falciparum growth in the first generation, 48 h | Potency, µM (top dose mostly 28.7 µM), usual class: inhibitors | 5.9% of 310,000 active | P. falciparum luciferase growth in erythrocytes, 48 h | AID 504832
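Firefly luciferase activity from engineered P. falciparum reports growth; inhibitors lower the luminescent signal. Cultures contained 2% hematocrit erythrocytes at 0.1% final parasitemia.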
NS1 function inh: inhibitors of influenza NS1 protein function; AID 2326; Potency, µM (top dose mostly 46.1 µM); 0.4% of 270,000 active; calls by dose curve; note: actives are rising curves; nearly all actives have a fitted effect of over 50% in size
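Compounds were scored for reversing the slow growth caused by influenza A NS1 in S. cerevisiae, measured by optical density at 600 nm. Assay medium contained 2% galactose at pH 6.0; NS1-free yeast of the same strain were the positive control.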
Shiga inhibitor: inhibitors of Shiga toxin in Vero cells | inhibition, % at 38.7 µM | Vero cells, Shiga toxin protein synthesis inhibition reporter | AID 2315 | 9.2% of 290,000 active; in the data active = inhibition mostly above about 28%, no sharp cut-off; inactive = mostly below about 43%
Pf growth 96h: inhibits malaria parasite growth, 96 h | 6.9% of 320,000 active | P. falciparum luciferase reporter growth, 96 h | Potency, µM (highest dose often 28.7 µM), most hits filed as inhibitors
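Erythrocytes infected with luciferase-expressing P. falciparum were dispensed at 2% hematocrit and 0.05% parasitemia (final), then incubated with compounds 96 hours at 37 C in 5% CO2. Luminescence after detection reagent addition reported growth.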
Each line names hits and unclear results; the compound was inactive in the other large screens. Compounds with a hit are over-represented: about 21% of the library has one in this group of screens. Unless noted, calls come from the whole dose curve; as a rule, active = well fitted inhibition curve with a large enough effect; inconclusive = small, poorly fitted or top-dose-only effect, or another doubt; inactive = no such curve, though single readings can be large or run the other way.

Cc1cc(C)cc(NC(=O)CCN2CCOCC2)c1	none
CCn1ccnc1C(O)(c1ccccc1)c1ccccc1	none (no result: Shiga inhibitor)
CCc1ccc(OCC(=O)NC(C)C)cc1	Cycloheximide cs 27.1, Shiga inhibitor 110.7
COc1ccccc1C(=O)Nc1nc2ccccc2[nH]1	none
O=C(CC(=O)Nc1ccccc1C(F)(F)F)Nc1ccccc1C(F)(F)F	none
COCCNC(=O)C(c1ccccc1F)N(C(=O)C(=O)NC1CCCC1)C1CCCCC1 (stereo unspecified)	Pf growth 96h 11.7µM
CCC1(c2ccccc2)C(=O)N(C(=O)OC(C)(C)C)N1C(=O)OC(C)(C)C (stereo unspecified)	Pf growth 48h 13µM, Pf growth 96h inconclusive (no result: Cycloheximide cs, NS1 function inh, Shiga inhibitor)
COc1cc(SC)ccc1C(=O)N1CCN(c2ccccc2OC)CC1	none
Cc1cccc(NC(=O)Nc2nnc(N3CCCCC3C)s2)c1C (stereo unspecified)	Pf growth 96h 2.1µM (no result: Pf growth 48h)
CCc1nnc(NC(=O)c2ccc(S(=O)(=O)NCC(C)C)cc2)s1	Pf growth 96h 1.7µM
O=C(NCCc1cccs1)C1CC(c2ccccc2[N+](=O)[O-])=NO1 (stereo unspecified)	Cycloheximide cs 16, Shiga inhibitor 74
COC(Cn1c2c(c3cc(C)ccc31)CCCC2NCc1ccccc1)OC (stereo unspecified)	Pf growth 48h inconclusive, Pf growth 96h inconclusive
COc1ccc(NC(=O)CCNC(=O)c2ccco2)c(OC)c1	Cycloheximide cs 28.3
CCOC(=O)N1CCN(S(=O)(=O)c2ccc(C(=O)N(CCN(C)C)c3nc4ccc(CC)cc4s3)cc2)CC1	Cycloheximide cs 23, Pf growth 96h inconclusive
O=C(NCCNC(=O)c1cnccn1)c1ccc(Cl)c(Cl)c1	none
CCCC1(C(=O)O)NC(c2ccc(OC)cc2O)C2C(=O)N(c3ccc(OC)cc3)C(=O)C21 (stereo unspecified)	Pf growth 96h 14.7µM (no result: Pf growth 48h)
Cc1cccc(Cn2c(=O)c3c(nc4n3CCCN4Cc3ccccc3)n(C)c2=O)c1	Pf growth 48h 13µM (no result: Pf growth 96h)
N#C/C(=C\c1cc([N+](=O)[O-])c(N2CCCCC2)cc1N1CCCCC1)c1nn(-c2ccccc2)c(N)c1C#N	Pf growth 48h inconclusive, Pf growth 96h inconclusive
CCOC(=O)C1CCN(Cc2nnnn2CCc2ccccc2)CC1	Cycloheximide cs 41
O=C(Nc1ccc2c(c1)OCCO2)c1cc(F)c(F)cc1Cl	Cycloheximide cs 37, Shiga inhibitor 72
COc1cccc(C(=O)Nc2ccc3ccccc3c2)c1	Cycloheximide cs 40.2 (no result: Shiga inhibitor)
COc1cccc(NC(=S)NCc2ccncc2)c1	Pf growth 96h 8.28µM
O=C(c1ccc(S(=O)(=O)N2CCCCC2)cc1)N1CCc2ccccc2C1	Pf growth 48h inconclusive, Pf growth 96h 3.3µM
CCC1(OC(=O)CN)C(=O)OCc2c1cc1n(c2=O)Cc2cc3ccccc3nc2-1 (stereo unspecified)	Pf growth 48h 1.7µM, Pf growth 96h 0.93µM
O=C(CCCc1cccs1)Nc1nccs1	none (no result: NS1 function inh)
CNC(=O)CN(c1cc(OCCOC)c(Cl)cc1Cl)S(=O)(=O)c1ccc(OC)cc1	none (no result: NS1 function inh)
Cc1csc(N(C(=O)Cc2ccccc2F)c2ccccc2)n1	none
O=C(OCc1cnc(Cl)s1)c1cccc(Cl)c1	none
Cc1cccc(CN2CCCC(C(=O)Nc3ccc(-c4cscn4)cc3)C2)c1 (stereo unspecified)	Pf growth 48h inconclusive, Pf growth 96h 9.3µM
COc1ccc(CNC(=S)Nc2cccc(OC)c2)cc1	Pf growth 96h inconclusive
CC1=NN(C(=O)c2csc(C)c2C)C(O)(C(F)(F)F)C1 (stereo unspecified)	Cycloheximide cs 37, Shiga inhibitor 47
CC[C@@]1(O)C(=O)OCc2c1cc1n(c2=O)Cc2cc3c(O)cccc3nc2-1	none (no result: Pf growth 48h, NS1 function inh, Pf growth 96h)
CCCCn1nnnc1SCC(=O)N1CCOCC1	Pf growth 96h inconclusive
O=C(COc1ccc(Br)cc1Cl)NC(=S)N1CCc2ccccc21	Cycloheximide cs 35, Shiga inhibitor 50, Pf growth 96h inconclusive
CC(C)OC(=O)c1nn2c(C(F)(F)F)cc(-c3ccco3)nc2c1Cl	Pf growth 96h 13.1µM
CCOC(=O)CN1C(=O)C(C)(C)Oc2ccc(C(=O)Nc3ccccc3OC)cc21	Pf growth 48h inconclusive
Cc1ccc(Nc2nc(C(=O)N3CCC(C(=O)NCCN4CCOCC4)CC3)cs2)cc1	Pf growth 48h inconclusive, Pf growth 96h 4.7µM
Cc1ccc(Cl)cc1NC(=O)Nn1cnnc1	none
O=C(CCCn1ncn2c(cc3occc32)c1=O)NCc1cccc(Cl)c1	Pf growth 48h inconclusive, Pf growth 96h inconclusive
CCOc1ccc(-c2n[nH]c(C(=O)NN)c2C)cc1	Cycloheximide cs 31.7, NS1 function inh inconclusive, Shiga inhibitor 94.9
Cc1cc(/C=C2/C(=N)N3C(=NC2=O)SN=C3S(C)(=O)=O)c(C)n1-c1ccccc1F	Pf growth 96h inconclusive (no result: NS1 function inh)
O=C(/C=C/c1ccc(F)cc1)N1CCN(S(=O)(=O)/C=C/c2ccccc2)CC1	none (no result: NS1 function inh)
COc1ccccc1NCC(=O)n1nc(C)cc1C	none
Oc1ccc(N2CCN(c3ncnc4sc(-c5ccccc5)cc34)CC2)cc1	Pf growth 48h inconclusive, Pf growth 96h 15µM (no result: NS1 function inh)
O=C(CSc1nnc(-c2cccnc2)o1)Nc1cccc(F)c1	none (no result: Cycloheximide cs, NS1 function inh, Shiga inhibitor)
Cc1nn(-c2ccccc2)c(C)c1/C=N/NC(=O)CSc1nnc(SCc2ccc(Cl)cc2)s1	Cycloheximide cs 40.8, Pf growth 96h inconclusive
Cc1ccc(/C=C/C(=O)OCC(=O)Nc2cccc(S(=O)(=O)N(C)C)c2)o1	Cycloheximide cs 14
O=C(Cc1ccccc1)NC1CCN(S(=O)(=O)c2cccc(F)c2)CC1	none
CCOC(=O)c1csc(NC(=O)CN2CCCCC2)n1	none
C=CCN1CCc2cc(O)c(O)cc2C(c2ccccc2)C1 (stereo unspecified)	Pf growth 48h 12µM, Pf growth 96h inconclusive (no result: Cycloheximide cs, Shiga inhibitor)
COc1cccc(NC(=O)[C@H](NC(=O)[C@@H]2Cc3ccccc3CN2)c2ccccc2)c1	Cycloheximide cs 30.2, Pf growth 48h inconclusive, Pf growth 96h inconclusive
Cc1ccc(CNC(=O)C2CCCN(S(=O)(=O)c3c(C)n[nH]c3C)C2)cc1 (stereo unspecified)	none (no result: Pf growth 48h)
C/C(=N\NC(=O)C(O)c1ccccc1)c1ccc(Cl)cc1 (stereo unspecified)	Pf growth 96h 4.1µM
Cc1ccc(C)c(-n2nnnc2SCC(=O)Nc2cccc(-c3nnc4n3CCCCC4)c2)c1	Pf growth 48h 9.3µM, Pf growth 96h inconclusive
CN(Cc1cccnc1)Cc1c(C(=O)N2CCc3ccccc3C2)nc2ccc(Cl)cn12	Pf growth 48h inconclusive
Oc1ccc(CNc2ccc(F)cc2)c2cccnc12	Pf growth 48h inconclusive, Pf growth 96h inconclusive
COc1ccc(-c2csc(NC(=O)c3ccco3)n2)cc1	Cycloheximide cs 55, Shiga inhibitor 50
Cc1ccnc(NC(=O)c2ccc(S(=O)(=O)NCc3ccco3)cc2)c1	none (no result: Cycloheximide cs, NS1 function inh, Shiga inhibitor)

Screening results as filed in PubChem.
